In the library only some 2.3% were active in any assay of this set; here they are far more common.
LGR2 inh = inhibitors of bursicon-induced LGR2 CRE-luciferase signal, primary screen, cell-based, HEK293, CRE-luciferase reporter, bursicon stimulation; Drosophila bursicon receptor LGR2 (rickets); bursicon-stimulated, 4 h; inhibition, % at 9.99 µM; hit rate 0.35% among 380,000;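 active = drop in luminescence signal, shown as inhibition above about 50% in the replicate tests, limit read from the data, passing the limit was not always enough; inconclusive = probably only some replicates passing the limit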;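 also: agonist challenge used bursicon conditioned medium at about half maximal strength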
CF NFkB inh = inhibitors of PAF-induced NF-kB signaling, primary screen, cell-based, GFP fluorescence, uHTS. KKLEB NF-kB-GFP reporter, GFP fluorescence overnight. inhibition, % at 5 µM. hit rate 0.86% among 360,000;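 active = at least 50% inhibition at 5 µM, scaled per plate between neutral and stimulator controls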;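 also: PAF is a Pseudomonas aeruginosa culture filtrate used as stimulus; plate controls were PAF-stimulated DMSO wells for no effect and unstimulated DMSO wells for full effect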
HIF-2a block = HIF-2a reporter inhibitors, primary screen, luminescence, 786-0 RCC cells; inhibition, % at 18.8 µM; 786-0 RCC cells HIF-2a reporter, luciferase luminescence, overnight; AID 624352, 2012; hit rate 0.72% among 360,000;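 active = inhibition of the luminescence signal of 40% or more relative to plate controls, in a single-dose primary screen at 18.75 µM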
TWEAK-Fn14 inh = inhibitors of TWEAK-Fn14 signaling, primary screen, luciferase reporter cells, uHTS; inhibition, % at 10 µM; TWEAK-stimulated Fn14 reporter cells, luciferase luminescence, 8 h; AID 1159606, 2016; hit rate 2% among 360,000; in the data active = inhibition above about 50%
iPSC survival up = enhancers of single-cell hiPSC survival, primary screen, ATPlite luminescence. 100% = ROCK inhibitor wells, 0% = DMSO. survival enhancement, % at 20 µM. hit rate 0.044% among 360,000. AID 602274, 2012; in the data active = survival enhancement above about 18%;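 also: cells exposed to compounds for 16 hours before the ATP read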
KKLEB tox = cytotoxicity in KKLEB CF airway cells, primary screen, cytotoxicity control for CF NF-kB inhibitor project, cell-based, uHTS, fluorescence assay plates; KKLEB CF airway cells viability, ATPlite luminescence, overnight; hits give low values; cells stimulated with P. aeruginosa culture filtrate; activity change (cytotoxicity), % at 5 µM; hit rate 0.36% among 360,000;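 active = corrected activity change at or below -50% at 5 µM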
Mdm2 MdmX conf = retested Mdm2-MdmX interaction blockers, confirmation, cell-based, luminescence, single concentration, set 2; inhibition, % at 8 µM; shares compounds with HIF-2a block; hit rate 99% among 740; SaOS-2 split-luciferase Mdm2/MdmX complementation; AID 504601, 2011;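 active = mean inhibition of the luminescence signal across two replicates at or above 26 percent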
Target sequence (O15151 whole entry, looked up): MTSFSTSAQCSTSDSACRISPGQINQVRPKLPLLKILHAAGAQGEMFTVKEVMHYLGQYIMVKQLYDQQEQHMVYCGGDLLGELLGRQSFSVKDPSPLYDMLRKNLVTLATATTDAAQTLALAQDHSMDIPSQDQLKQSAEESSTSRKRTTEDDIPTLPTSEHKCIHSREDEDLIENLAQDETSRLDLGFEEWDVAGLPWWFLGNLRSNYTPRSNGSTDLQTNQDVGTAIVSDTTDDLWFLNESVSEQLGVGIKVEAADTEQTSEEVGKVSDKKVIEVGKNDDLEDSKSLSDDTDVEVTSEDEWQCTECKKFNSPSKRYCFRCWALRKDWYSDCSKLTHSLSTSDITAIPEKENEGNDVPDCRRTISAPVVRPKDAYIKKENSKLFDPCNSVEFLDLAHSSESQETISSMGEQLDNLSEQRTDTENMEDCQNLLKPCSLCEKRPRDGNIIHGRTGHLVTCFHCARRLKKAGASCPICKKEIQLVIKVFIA
Target sequence (Q00987 whole entry, looked up): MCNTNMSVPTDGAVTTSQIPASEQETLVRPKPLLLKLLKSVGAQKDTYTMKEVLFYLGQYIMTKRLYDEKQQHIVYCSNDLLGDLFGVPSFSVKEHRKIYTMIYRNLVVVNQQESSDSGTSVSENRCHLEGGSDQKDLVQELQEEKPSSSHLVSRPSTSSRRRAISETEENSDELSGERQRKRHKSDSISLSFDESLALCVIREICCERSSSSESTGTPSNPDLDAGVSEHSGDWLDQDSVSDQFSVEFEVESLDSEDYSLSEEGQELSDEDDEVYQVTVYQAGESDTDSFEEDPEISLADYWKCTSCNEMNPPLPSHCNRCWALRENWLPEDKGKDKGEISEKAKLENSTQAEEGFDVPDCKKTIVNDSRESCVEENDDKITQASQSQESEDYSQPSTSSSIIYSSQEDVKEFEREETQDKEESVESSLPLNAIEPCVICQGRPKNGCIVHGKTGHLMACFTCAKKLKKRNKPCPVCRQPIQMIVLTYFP
HIF-2a conf = HIF-2a reporter inhibitor retest, confirmation, luminescence, 786-0 RCC cells; shares compounds with HIF-2a block; HIF-2a luciferase reporter luminescence, overnight; inhibition, % at 18.8 µM; hit rate 56% among 1,800;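 active = mean inhibition across four replicates of at least 40 percent at the single tested concentration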
HIF-1a counter = HIF-1a luciferase reporter signal reduction – MiaPaCa-2 cells, single concentration, counter-screen for HIF-2a inhibitor project, confirmation; AID 651589, 2012; inhibition, % at 18.8 µM; shares compounds with HIF-2a block; MiaPaCa-2 HIF-1a luciferase reporter, desferoxamine, overnight; hit rate 72% among 1,800;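 active = mean inhibition of the reporter signal across four replicates at the single tested dose of 50% or more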
* = called active by the depositor; i = inactive; u = inconclusive; x = not tested or not shown.

SMILES | LGR2 inh | CF NFkB inh | HIF-2a block | TWEAK-Fn14 inh | iPSC survival up | KKLEB tox | HIF-2a conf | HIF-1a counter | others
COc1ccc2c3c([nH]c2c1)[C@H](CO)N(CC1CC1)CC31CCN(C(=O)c2ccc(F)cc2)CC1 | 8 | x | x | x | x | x | x | x
COc1ccc(CN2C[C@@H](C)[C@@H](OC)CN(C)C(=O)c3cc(NC(C)=O)ccc3OC[C@@H]2C)cc1 | 1 | x | x | x | x | x | x | x
COc1ccc(S(=O)(=O)N(C)C[C@@H]2OCCCC[C@H](C)Oc3ccc(NC(=O)NC4CCCCC4)cc3C(=O)N([C@@H](C)CO)C[C@H]2C)cc1 | -1 | x | x | x | x | x | x | x
CCC(=O)N1CC2(CN(C(=O)CN3CCOCC3)C2)c2c([nH]c3cc(OC)ccc23)[C@H]1CO | -14 | x | x | x | x | x | x | x
Cc1c(CCC(=O)N[C@@H](C)C(=O)O)c(=O)oc2c(C)c3oc4c(c3cc12)CCCC4 | -22 | -3 | 50* | 24 | 0 | 2 | 60* | 36
O=C(NCc1cccnc1)/C(=C/c1ccc(-c2ccc(Cl)cc2)o1)S(=O)(=O)c1ccccc1 | 99* | 73* | 90* | 100* | -4 | -54* | 99* | 104* | Mdm2 MdmX conf=102*
CC(=O)c1c(C)[nH]c(C(=O)Nc2cc(C)cc(C)c2)c1C | x | -13 | -71 | -1 | -1 | -24 | x | x
COc1ccccc1NS(=O)(=O)c1cccc(NC(=O)c2cncc(Br)c2)c1 | 22 | 41 | 22 | 48 | -2 | -5 | x | x
COC(=O)Cc1[nH]n(-c2nc3ccccc3s2)c(=O)c1C(C)=Nc1ccc(C)cc1 | 53* | 4 | 87* | 91* | -1 | 8 | 92* | 102*
Cc1ccc(C2(c3ccc(C)cc3)CC2C(=O)Nc2ccc([N+](=O)[O-])cc2O)cc1 (stereo not drawn) | x | 84* | -18 | 66* | 0 | -85* | x | x | Mdm2 MdmX conf=95*
COc1cc2c3nnc(-c4ccc(F)cc4)c-3cn(Cc3ccccc3)c2cc1OC | 16 | -348 | -24 | i | -3 | 11 | x | x | Mdm2 MdmX conf=103*
O=C(C[C@H]1C=C[C@@H](NC(=O)CN2CCOCC2)[C@@H](CO)O1)NC1CCC1 | -6 | x | x | x | x | x | x | x
NNC(=O)c1cccc(COc2ccccc2Br)c1 | x | -1 | -69 | -16 | -1 | 8 | x | x
Cc1cccc(S(=O)(=O)N2C[C@@H]3[C@H](c4ccccc42)[C@@H](CO)N3C(=O)CC2CC2)c1 | 14 | x | x | x | x | x | x | x
COc1ccc(NC(=O)Nc2ccc3c(c2)C(=O)N([C@H](C)CO)C[C@H](C)[C@@H](CN(C)C(=O)Nc2c(C)noc2C)OCCCC[C@H](C)O3)cc1 | 1 | x | x | x | x | x | x | x
CC(C)(C)C(=O)N1CCN(c2ccc(NC(=O)c3ccc([N+](=O)[O-])o3)cc2)CC1 | 5 | 56* | 88* | -9 | 0 | -4 | 10 | 81*
CCOc1ccc(C(=O)N/N=C/c2cccc3cccnc23)cc1 | x | 8 | -34 | -52 | 3 | -1 | x | x
C[C@H](CO)N1C[C@H](C)[C@@H](CN(C)C(=O)Nc2ccc(F)cc2)Oc2ccc(NS(=O)(=O)c3cn(C)cn3)cc2C1=O | -4 | x | x | x | x | x | x | x
CC1=C(C(=O)OCc2ccc3c(c2)OCO3)C(c2ccc(Cl)cc2)NC(=O)N1 (stereo not drawn) | 39 | 93* | 33 | 94* | 6 | -37 | x | x | Mdm2 MdmX conf=95*
CCCCCCCCn1ccc(=N)cc1 | 12 | 2 | 10 | -6 | 0 | 7 | x | x
Cc1ccccc1-c1nc(-c2ccccn2)no1 | 95* | -31 | 60* | 97* | -2 | -39 | 73* | 66*
CN1/C(=C\C(=O)c2cccnc2)C(C)(C)c2ccccc21 | -13 | -1 | -63 | -23 | 2 | -8 | x | x
CCN(C(=O)CSc1nc2n[nH]c(C)c2c(=N)n1-c1ccc(Cl)c(C)c1)c1cccc(C)c1 | 18 | 27 | 18 | 28 | 0 | 6 | x | x
CN1C(=O)c2cc(NC(=O)c3ccc(F)c(F)c3)ccc2OC[C@H]2O[C@H](CC(=O)N3CCOCC3)CC[C@@H]21 | 8 | x | x | x | x | x | x | x
Nc1ccc2c(c1)OC1(CCCC1)O2 | 15 | 14 | 52* | 90* | 1 | 11 | 19 | 79* | Mdm2 MdmX conf=31*
SMILES | LGR2 inh | CF NFkB inh | HIF-2a block | TWEAK-Fn14 inh | iPSC survival up | KKLEB tox | HIF-2a conf | HIF-1a counter | others
C[C@@H]1CCCCO[C@@H](CN(C)C(=O)CCC(F)(F)F)[C@H](C)CN([C@@H](C)CO)C(=O)c2cc(NC(=O)c3ccccc3)ccc2O1 | -8 | x | x | x | x | x | x | x
CCOC(=O)/C(=C/c1c(C)n(C)c2ccc([N+](=O)[O-])cc12)C(C)=O | 36 | 2 | 72* | 73* | 3 | -9 | 70* | 59*
O=C(Nc1ccc(Cl)c(Cl)c1)N[C@H]1CC[C@@H](CCNC(=O)c2ccc(F)cc2)O[C@@H]1CO | -2 | x | x | x | x | x | x | x
COc1cc(C2c3c(-c4cc(Cl)c(C)cc4O)n[nH]c3C(=O)N2Cc2cccnc2)ccc1O (stereo not drawn) | x | 26 | 43* | -22 | -2 | -16 | 31 | 60*
O=C(C[C@@H]1CC[C@@H](NC(=O)Cc2cccnc2)[C@@H](CO)O1)Nc1ccccc1 | 4 | x | x | x | x | x | x | x
COCC(=O)N(C)C[C@@H]1Oc2cc(C#CC3CCCC3)ccc2S(=O)(=O)N([C@H](C)CO)C[C@H]1C | -11 | x | x | x | x | x | x | x
CCCCn1c(=O)[nH]c(=O)c2c1nc(Cn1ncc(Cl)c(Cl)c1=O)n2CCC | 24 | 103* | 96* | 94* | 20* | -81* | 71* | 97* | Mdm2 MdmX conf=103*
CC(C)N1C(=O)/C(=C/c2nc3ccccc3c(=O)n2-c2ccccc2)c2ccccc21 | x | 3 | 64* | 44 | 6 | 1 | 59* | 102*
Cc1cc[n+](C2=C([O-])c3ccccc3C(=O)/C2=N\S(=O)(=O)c2cccs2)cc1C | -23 | -25 | 7 | 22 | -2 | 10 | x | x
CCOC(=O)c1ccc(N=c2sc(C(=O)OC)cc(=O)n2Cc2ccco2)cc1 | 70* | 23 | 82* | 64* | 17 | -18 | 65* | 106*
CNC(=O)c1nnsc1S(=O)(=O)c1ccc(Cl)cc1 | 103* | 90* | 65* | 59* | 15 | -92* | 74* | 50* | Mdm2 MdmX conf=104*

Screening data as filed in PubChem BioAssay.
